Where “and” joins values, the source holds several entries; their conditions need not be identical. Identical values can stand only once. In all, about 350,000 compounds went through this assay and about 31,000 (8.9%) were called active. Not shown: some 15% with an inconclusive outcome. Calls follow the shape of the dose curve; as a rule, active = well fitted inhibition curve with a large enough effect; inconclusive = small, poorly fitted or top-dose-only effect; inactive = no such curve, though single readings can be large or run the other way. Shown is part of a subset that was picked to be rich in actives. Entries that show only a call come without a potency. Where a structure was tested more than once in an assay, its records may differ in their call.
target: Histone-lysine N-methyltransferase EHMT2 (Homo sapiens) (UniProt Q96KQ7); experiment: qHTS Assay for Inhibitors of Histone Lysine Methyltransferase G9a; conditions: G9a H3K9 monomethylation, AlphaScreen, 2 h; series mostly up to 59 µM; also: nearly all actives have a fitted effect of over 75% in size
Sequence (Q96KQ7 913-1193 limits assumed): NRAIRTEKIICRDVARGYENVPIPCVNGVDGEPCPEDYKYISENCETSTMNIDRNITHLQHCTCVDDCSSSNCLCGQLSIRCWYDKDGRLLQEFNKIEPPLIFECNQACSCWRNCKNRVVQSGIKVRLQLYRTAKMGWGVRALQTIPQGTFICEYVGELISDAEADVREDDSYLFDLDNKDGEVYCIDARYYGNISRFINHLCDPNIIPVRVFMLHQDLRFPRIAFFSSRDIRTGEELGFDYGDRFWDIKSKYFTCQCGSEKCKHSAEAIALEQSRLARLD
How it was run: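 Chemiluminescent proximity detection of H3K9 monomethylation, read after 10 min bead incubation in the dark. Reaction: 20 nM G9a, 500 nM biotin-H3K9 peptide, 20 uM SAM cofactor, 2 h, room temperature, following 15 min enzyme-compound preincubation.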
Potency is read from the fitted curve at half-maximal effect.

| SMILES | Potency | activity, negative = inhibition |
| --- | --- | --- |
| Cc1ccc(S(=O)(=O)N2CCCc3cc(NS(=O)(=O)c4cc(C)ccc4C)ccc32)cc1 | inactive | – |
| Cc1ccc(NC(=O)Cn2nnc3sc4c(c3c2=O)CCC(C)C4)cc1 (stereo unspecified) | inactive | – |
| C=CCC1(C#N)C(=S)NC(C)=C(C(=O)OCC)C1c1ccccc1 (stereo unspecified) | – | 1.33% [at 102 µM] (inactive) |
| CCOC(=O)c1cnc2c(C)cc(Cl)cc2c1NCCc1ccc(OC)c(OC)c1 | inactive | – |
| COc1cc2cc(CN(CCN3CCCC3)C(=O)Nc3ccccc3Cl)c(=O)[nH]c2cc1OC | 50.1 µM (active) | – |
| S=c1[nH]nc2c3c4c(sc3ncn12)CCCC4 | 1.12 µM (active) | – |
| Cc1cc(C)c(OCC(=O)N/N=C/c2ccco2)c(C)c1 | inactive | – |
| O=C(CCC(=O)c1cccs1)NC1CCCCCC1 | inactive | – |
| O=S(=O)(NCCc1ccncc1)c1ccccc1 | inactive | – |
| O=C(Nc1cc(C(F)(F)F)ccc1Cl)c1cc2nc(-c3ccc4c(c3)OCO4)cc(C(F)(F)F)n2n1 | inactive | – |
| CCOc1ccc(S(=O)(=O)N2CCCC(C(=O)N3CCC(C(N)=O)CC3)C2)cc1Cl (stereo unspecified) | inactive | – |
| COc1ccc(CNC(=O)COC(=O)c2ccc(C)c(S(=O)(=O)N3CCOCC3)c2)cc1OC | inactive | – |
| Cc1ccnc(NS(=O)(=O)c2ccc(NC(=O)c3ccc(S(=O)(=O)N(C)C)cc3)cc2)n1 | – | 13.2% [at 102 µM] (inactive) |
| CC(C)CC(=O)Nc1cc(C(F)(F)F)ccc1N1CCOCC1 | inactive | – |
| O=C(CN1C(=O)COc2ccccc21)Nc1ccc(F)cc1 | 31.6 µM (active) | – |
| S=C(NCc1ccco1)NCc1ccccc1Cl | inactive | – |
| O=C(NC1CCN(Cc2ccccc2)CC1)c1c(F)cccc1F | inactive | – |
| O=S(=O)(c1ccccc1)c1nc(Cc2ccccc2)oc1N1CCOCC1 | 7.08 µM (active) | – |
| COc1ccc2c(c1)cc1n2CCN=C1NN | 39.8 µM (active) | – |
| COc1ccc(Cl)cc1C(=O)Nc1ccc(N(C)C(C)=O)cc1 | inactive | – |
| O=C(Cn1c(=O)n(Cc2cccs2)c(=O)c2cccnc21)Nc1ccc(F)cc1 | inactive | – |

| SMILES | Potency | activity, negative = inhibition |
| --- | --- | --- |
| Cc1ccc(NC(=S)N2CCN(c3ncccn3)CC2)cc1C | inactive | – |
| CCOc1ccc(Nc2nc(Cc3nnc(SCC(=O)NC4CCCC4)n3C)cs2)cc1 | 28.2 µM (active) | – |
| O=C(NCCN1CCOCC1)c1cccc(S(=O)(=O)Nc2ccc(F)cc2)c1 | – | 8.8% [at 12.7 µM] (inactive) |
| O=C(NCC(c1ccco1)S(=O)(=O)c1cccs1)c1ccc(F)cc1 (stereo unspecified) | inactive | – |
| Cc1cc(C(C)(C)C)cc(S(=O)(=O)Nc2ccc(C(=O)O)cc2)c1C | inactive | – |
| CCCc1c(C(=O)N/N=C(\C)CCc2ccc(OC)cc2)nnn1-c1nonc1N | inactive | – |
| CSCCC(NS(=O)(=O)c1ccccc1F)C(=O)N1CC=C(c2ccccc2)CC1 (stereo unspecified) | inactive | – |
| Nc1ncc(S(=O)(=O)Nc2ccc(OC(F)(F)F)cc2)cn1 | inactive | – |
| COc1ccc(C(=O)Nc2nonc2-c2ccc(OC)c(OC)c2)cc1Cl | inactive | – |
| Cc1ccc(N(CC(=O)NCC2CCCO2)C(=O)CNS(=O)(=O)c2ccc(Cl)cc2)cc1 (stereo unspecified) | 1 µM (active) | – |
| COc1cc(-c2c(-c3ccc4c(c3)OCO4)noc2C)ccc1F | – | 73.1% [at 102 µM] (inactive) |
| O=C(NCCN1C(=O)C2C3C=CC(C3)C2C1=O)Nc1ccccn1 (stereo unspecified) | inactive | – |
| CCOc1ccccc1NC(=O)CN1CCN(S(=O)(=O)c2ccc(Br)cc2)CC1 | inactive | – |
| CCOC(=O)C1CCN(C(=O)/C=C/c2cc(OC)c(OC)c(OC)c2)CC1 | inactive | – |
| CC1(c2ccc(Cl)cc2Cl)NC(=O)N(CC(=O)Nc2cccnc2Cl)C1=O (stereo unspecified) | – | -2.03% [at 102 µM] (inactive) |
| COc1ccc(CN2C(=O)C(NC(=O)c3cccc(C)c3)(C(F)(F)F)N=C2c2ccccc2)cc1 (stereo unspecified) | inactive | – |
| COc1cc(C(=S)NC2CCCCC2)ccc1O | 35.5 µM (active) | – |
| COc1ccc(-c2cc(C(=O)N3CCN(Cc4ccc5c(c4)OCO5)CC3)on2)cc1OC | inactive | – |
| COc1cccc(-n2c(=O)c3c(C)c(C(=O)N(C)C)sc3n(Cc3cccc(C)c3)c2=O)c1 | inactive | – |
| CCOC(=O)c1ccc(NC(=O)C2CCN(S(=O)(=O)c3ccc4c(c3)CCCC(=O)N4)CC2)cc1 | inactive | – |
| CC(C)(CNC(=O)CNC(=O)C1CCCCC1)N1CCOCC1 | – | -2.59% [at 12.7 µM] (inactive) |

| SMILES | Potency | activity, negative = inhibition |
| --- | --- | --- |
| CC1Cc2ccccc2N1S(=O)(=O)c1cccc(C(=O)NCC(c2ccco2)N2CCCC2)c1 (stereo unspecified) | 39.8 µM (active) | – |
| Cn1c(=O)c2c(n3c4ccccc4nc13)NC(=O)CC2c1cccc(Cl)c1 (stereo unspecified) | inactive | – |
| O=C(Cc1cccs1)NCc1cccc(C(F)(F)F)c1 | inactive | – |
| O=S1(=O)CCN(Cc2ccccc2Cl)CC1 | inactive | – |
| O=C(Cn1nnc2ccccc2c1=O)NCc1ccc(Cl)cc1 | inactive | – |
| COc1ccccc1C(=O)NNC(=O)CCN1C(=O)/C(=C\c2ccccc2)SC1=S | inactive | – |
| COc1cc(SC)ccc1C(=O)N(Cc1ccccc1)c1ccccc1 | – | 55.7% [at 102 µM] (inactive) |
| Cc1cccc(C(=O)OCC(=O)Nc2sc3c(c2C#N)CCC3)c1 | inactive | – |
| CC1(C)SC2C(NC(=O)COc3ccccc3)C(=O)N2C1C(=O)O (stereo unspecified) | inactive and 39.8 µM (active) | – |
| COc1cccc(NC(=O)CN(C)C(=O)Cc2ccc(Cl)cc2Cl)c1 | – | 1.78% [at 102 µM] (inactive) |
| O=C(NCc1ccco1)c1sc2cccc(F)c2c1Cl | 8.91 µM (active) | – |
| COc1ccc(NC(=O)C(=O)NCC(c2ccco2)N2CCc3ccccc3C2)cc1 (stereo unspecified) | – | 24.1% [at 2.33 µM] (inactive) |
| CCOC(=O)c1cccc(NC(=O)CCc2nnc3ccc(N4CCOCC4)nn23)c1 | inactive | – |
| CCOCCCNC(=O)C(NC(=O)Cc1c[nH]c2ccccc12)c1ccc(OC)cc1 (stereo unspecified) | inactive | – |
| CCCCc1nn2c(=O)cc(COC(=O)c3ccccc3NC(=O)C(C)(C)C)nc2s1 | inactive | – |
| Cn1c(C(=O)N2CCC(C(=O)N3CCN(c4ccccc4)CC3)CC2)cc2sccc21 | inactive | – |
| Cn1c(SCc2ccc(F)cc2)nnc1-c1ccncc1 | inactive | – |
| CCOc1c(OC)cccc1C(=O)NCC1(c2ccccc2)CCCC1 | inactive | – |
| COc1ccc(CCNc2ncnc3onc(-c4ccc(Cl)cc4)c23)c(OC)c1 | inactive | – |

— PubChem BioAssay AID504332 (National Center for Advancing Translational Sciences (NCATS), 2011)
